The whole screen tested about 5,500 compounds, of which about 2,000 (36%) were called active. Another 18% or so got no clear call; they are omitted. Rule as the data show it: active = normalized growth mostly below about 0.91 (no sharp cut-off); inconclusive = no clear call, values can overlap the other calls; inactive = mostly above about 0.92. The list shows a part of the results.
Experiment: chemical genetic growth profiling, strain panel (AID 1159580);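 also: tested at 20 µM; growth read once vehicle control cultures reached saturation at 30 °C; 1 = growth at the plate median or of vehicle wells; lower values mean less growth of the strain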
Details: S. cerevisiae deletion strains, growth OD
[1] = locus YAL013W, strain DEP1, stronger effect = lower value
[2] = locus YAL040C, strain CLN3, stronger effect = lower value
[3] = locus YCL061C, strain MRC1 (second series), stronger effect = lower value
[4] = locus YDR363W, strain ESC2, stronger effect = lower value
[5] = locus YER002W, strain NOP16, stronger effect = lower value
[6] = locus YGR078C, strain PAC10, stronger effect = lower value
[7] = locus YMR263W, strain SAP30, stronger effect = lower value
[8] = locus YMR307W, strain GAS1, stronger effect = lower value
[9] = locus YNL175C, strain NOP13, stronger effect = lower value
[10] = locus YNL197C, strain WHI3, stronger effect = lower value
[11] = locus YNL224C, strain SQS1, stronger effect = lower value
[12] = locus YOR083W, strain WHI5 (second series), stronger effect = lower value

Measured: normalized growth

Cc1ccccc1N1CCN(S(=O)(=O)C[C@]23CCC(CC2NC(=O)[C@@H](N)CCS(C)(=O)=O)C3(C)C)CC1 (stereo partly specified)
inactive: [1] 0.995 | [2] 1.01 | [3] 1 | [4] 1 | [5] 1.04 | [6] 0.999 | locus YGR229C, strain SMI1, stronger effect = lower value 1 | [7] 0.995 | [8] 0.99 | [9] 1.01 | [10] 1.01 | [11] 1.01 | locus YNL322C, strain KRE1, stronger effect = lower value 0.99 | [12] 1.04

CCCN(CCC)C1Cc2cc(OC)c(OC)cc2C1
inactive: [1] 0.961 | [2] 1.05 | [3] 0.988 | [4] 0.974 | [5] 1.04 | [7] 0.985 | [8] 0.995 | [9] 1.02 | [10] 0.983 | [11] 0.994 | [12] 0.995

Clc1ccc(C(Cn2ccnc2)OCc2ccsc2Cl)c(Cl)c1 (stereo unspecified)
active: locus YAL021C, strain ccr4, stronger effect = lower value 0.0615 | locus YAL026C, strain drs2, stronger effect = lower value 0.0595 | locus YAL030W, strain snc1, stronger effect = lower value 0.058 | locus YBL061C, strain skt5, stronger effect = lower value 0.0605 | locus YBR009C, strain hhf1, stronger effect = lower value 0.0623 | locus YBR023C, strain chs3, stronger effect = lower value 0.0625 | locus YBR171W, strain sec66, stronger effect = lower value 0.077 | locus YBR231C, strain swc5, stronger effect = lower value 0.0613 | locus YBR279W, strain paf1, stronger effect = lower value 0.0605 | locus YCL011C, strain gbp2, stronger effect = lower value 0.0554 | locus YCL016C, strain dcc1, stronger effect = lower value 0.0612 | locus YCL061C, strain MRC1, stronger effect = lower value 0.0623 | locus YCL069W, strain vba3, stronger effect = lower value 0.0601 | locus YCR088W, strain abp1, stronger effect = lower value 0.0619 | locus YDL005C, strain med2, stronger effect = lower value 0.0727 | locus YDL040C, strain nat1, stronger effect = lower value 0.0591 | locus YDR001C, strain nth1, stronger effect = lower value 0.0593 | locus YDR069C, strain doa4, stronger effect = lower value 0.0605 | locus YDR137W, strain rgp1, stronger effect = lower value 0.0897 | locus YDR159W, strain sac3, stronger effect = lower value 0.0897 | locus YDR195W, strain ref2 0.109 | locus YDR297W, strain sur2, stronger effect = lower value 0.0576 | locus YDR334W, strain swr1, stronger effect = lower value 0.0622 | locus YDR335W, strain msn5, stronger effect = lower value 0.0604 | locus YDR392W, strain spt3, stronger effect = lower value 0.0929 | locus YEL003W, strain gim4, stronger effect = lower value 0.0528 | locus YEL037C, strain rad23, stronger effect = lower value 0.0589 | locus YEL061C, strain CIN8 (second series), stronger effect = lower value 0.0607 | locus YER015W, strain faa2, stronger effect = lower value 0.0602 | locus YER016W, strain bim1, stronger effect = lower value 0.0611 | locus YER111C, strain swi4, stronger effect = lower value 0.0729 | locus YER155C, strain BEM2 (second series), stronger effect = lower value 0.0863 | locus YFR010W, strain ubp6, stronger effect = lower value 0.0638 | locus YGL167C, strain pmr1, stronger effect = lower value 0.0775 | locus YGL173C, strain kem1, stronger effect = lower value 0.0679 | locus YGL227W, strain vid30, stronger effect = lower value 0.0627 | locus YGL240W, strain doc1, stronger effect = lower value 0.0751 | locus YGL253W, strain hxk2, stronger effect = lower value 0.0532 | locus YHR013C, strain ard1, stronger effect = lower value 0.116 | locus YHR027C, strain rpn1, stronger effect = lower value 0.0631 | locus YHR030C, strain SLT2, stronger effect = lower value 0.1 | locus YHR079C, strain IRE1, stronger effect = lower value 0.111 | locus YHR142W, strain chs7, stronger effect = lower value 0.0682 | locus YJL092W, strain hpr5, stronger effect = lower value 0.058 | locus YJL095W, strain BCK1 (second series), stronger effect = lower value 0.0564 | locus YJL095W, strain BCK1, stronger effect = lower value 0.131 | locus YJL115W, strain asf1, stronger effect = lower value 0.0715 | locus YJL129C, strain trk1, stronger effect = lower value 0.0844 | locus YJL154C, strain vps35, stronger effect = lower value 0.0606 | locus YJL164C, strain tpk1, stronger effect = lower value 0.0589 | locus YJL166W, strain qcr8, stronger effect = lower value 0.0614 | locus YJL187C, strain SWE1, stronger effect = lower value 0.058 | locus YJR066W, strain TOR1, stronger effect = lower value -0.00364 | locus YKL160W, strain elf1, stronger effect = lower value 0.0664 | locus YKR026C, strain gcn3, stronger effect = lower value 0.0641 | locus YKR091W, strain srl3, stronger effect = lower value 0.0588 | locus YLL001W, strain dnm1, stronger effect = lower value 0.0592 | locus YLL026W, stronger effect = lower value 0.0585 | locus YLL041C, strain sdh2, stronger effect = lower value 0.0592 | locus YLR027C, strain aat2, stronger effect = lower value 0.0566 | locus YLR113W, strain HOG1, stronger effect = lower value 0.175 | locus YLR221C, strain rsa3, stronger effect = lower value 0.0562 | locus YLR258W, strain gsy2, stronger effect = lower value 0.0592 | locus YLR262C, strain YPT6 (second series), stronger effect = lower value 0.0854 | locus YLR320W, strain mms22, stronger effect = lower value 0.083 | locus YLR342W, strain FKS1, stronger effect = lower value 0.063 | locus YLR357W, strain rsc2, stronger effect = lower value 0.114 | locus YLR370C, strain arc18, stronger effect = lower value 0.0594 | locus YLR384C, strain iki3, stronger effect = lower value 0.0608 | locus YML120C, strain ndi1, stronger effect = lower value 0.0591 | locus YMR058W, strain fet3, stronger effect = lower value 0.0582 | locus YMR125W, strain sto1, stronger effect = lower value 0.0724 | locus YMR129W, stronger effect = lower value 0.057 | locus YMR205C, strain PFK2, stronger effect = lower value 0.0885 | locus YMR231W, strain pep5, stronger effect = lower value 0.0835 | locus YNL071W, strain lat1, stronger effect = lower value 0.0601 | locus YNL183C, strain NPR1, stronger effect = lower value -4.4e-05 | locus YNL209W, strain ssb2, stronger effect = lower value 0.0596 | locus YNL248C, strain rpa49, stronger effect = lower value 0.0715 | locus YNL322C, strain KRE1 (second series), stronger effect = lower value 0.0708 | locus YNR049C, strain mso1, stronger effect = lower value 0.0574 | locus YOR001W, strain rrp6, stronger effect = lower value 0.0652 | locus YOR070C, strain gyp1, stronger effect = lower value 0.0829 | locus YOR080W, strain dia2, stronger effect = lower value 0.0656 | locus YOR083W, strain WHI5, stronger effect = lower value 0.0618 | locus YOR106W, strain vam3, stronger effect = lower value 0.0631 | locus YOR231W, strain MKK1, stronger effect = lower value 0.107 | locus YOR265W, strain rbl2, stronger effect = lower value 0.0575 | locus YOR270C, strain vph1, stronger effect = lower value 0.0903 | locus YOR290C, strain snf2, stronger effect = lower value 0.074 | locus YPL051W, strain arl3, stronger effect = lower value 0.0604 | locus YPL078C, strain atp4, stronger effect = lower value 0.0629 | locus YPL106C, strain sse1, stronger effect = lower value 0.0945 | locus YPL240C, strain hsp82, stronger effect = lower value 0.0568 | locus YPL256C, strain CLN2, stronger effect = lower value 0.133

Clc1ccc(C(c2ccc(Cl)cc2)n2cc[n+](CC(OCc3ccc(Cl)cc3Cl)c3ccc(Cl)cc3Cl)c2)cc1 (stereo unspecified)
inactive: [5] 1.01
active: [2] 0.071 | [3] 0.0506 | [4] 0.0687 | [6] 0.0555 | locus YJR075W, strain HOC1, stronger effect = lower value 0.0686 | [8] 0.0652 | [9] 0.0668 | [10] 0.0718 | [11] 0.0691 | [12] 0.0706

From PubChem BioAssay AID1159580 (chemical genetic matrix, 2015)
